We go through eight sequences from PMC8384837, “Expanding the binding specificity for RNA recognition by a PUF domain”.

Assay in all cases: yeast three-hybrid, YBZ-1, SC-Leu-His + 0.5 mM 3-AT, 4 days
Conditions in all cases: tags: N-Gal4 AD-HA kept; label: inside an RPR1-promoter hybrid RNA with tandem MS2 sites; ssRNA

The target of assay [1] is PUM1 PUF domain R5-RQK (Homo sapiens, UniProt Q14671 828-1176, C1007R;R1008Q;Q1011K). The procedure, abridged: (§1)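 Sequencing with Illumina followed PCR amplification of the repeat regions from transformants grown four days on SC-Leu (input) or SC-Leu-His + 0.5 mM 3-AT (selection). The transformants were strain YBZ-1 with a LexA–MS2 coat fusion and a HIS3 reporter, carrying Pumilio-1 PUF domain libraries and matching RNA elements. The interaction score is the log change in variant frequency from input to selection, computed in log2 with a pseudocount of 1 for absent variants.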

For assay [2], the target named is PUM1 PUF domain R5-GRS (Homo sapiens, UniProt Q14671 828-1176, C1007G;Q1011S). Summed up: as §1
The target of assay [3] is T1, PUM1 PUF domain R6-FHR (Homo sapiens, UniProt Q14671 828-1176, N1043F;Y1044H;Q1047R).
T1 sequence: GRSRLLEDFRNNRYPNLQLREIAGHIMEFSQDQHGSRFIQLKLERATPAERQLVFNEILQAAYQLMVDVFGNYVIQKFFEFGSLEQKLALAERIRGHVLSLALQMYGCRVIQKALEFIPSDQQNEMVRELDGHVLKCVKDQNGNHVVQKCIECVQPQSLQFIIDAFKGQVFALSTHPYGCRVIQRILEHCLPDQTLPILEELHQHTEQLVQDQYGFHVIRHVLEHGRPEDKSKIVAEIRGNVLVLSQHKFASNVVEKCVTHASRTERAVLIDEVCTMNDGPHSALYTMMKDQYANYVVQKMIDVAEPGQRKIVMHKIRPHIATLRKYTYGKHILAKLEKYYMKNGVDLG
Summed up:
as §1

Assay [4] has as its target T2, PUM1 PUF domain R6-LYM (Homo sapiens, UniProt Q14671 828-1176, N1043L;Q1047M).
T2 sequence: T1 sequence with F216L, H217Y, R220M
The procedure, abridged: as §1

In assay [5] the target is T3, PUM1 PUF domain R6-AFF (Homo sapiens, UniProt Q14671 828-1176, N1043A;Y1044F;Q1047F).
T3 sequence: T1 sequence with F216A, H217F, R220F
Summed up:
as §1

The target in assay [6] is PUM1 PUF domain R8-NFR (Homo sapiens, UniProt Q14671 828-1176, Y1123F;Q1126R). The procedure, abridged: as §1
In assay [7] the target is T4, PUM1 PUF domain R6-SRQ (Homo sapiens, UniProt Q14671 828-1176, N1043S;Y1044R).
T4 sequence: T1 sequence with F216S, H217R, R220Q
Summed up: as §1

Assay [8] deals with PUM1 PUF domain R3-MRL (Homo sapiens, UniProt Q14671 828-1176, C935M;Q939L). The procedure, abridged: as §1
Assay [9] concerns the target PUM1 PUF domain R8-PWC (Homo sapiens, UniProt Q14671 828-1176, N1122P;Y1123W;Q1126C). The procedure, abridged:
as §1

Assay [10] deals with PUM1 PUF domain R3-MRT (Homo sapiens, UniProt Q14671 828-1176, C935M;Q939T). Summed up:
as §1

Residue numbers refer to the chain shown, from its start.

Chain of PUM1 PUF domain R5-GRS (Q14671 828-1176 C1007G/Q1011S): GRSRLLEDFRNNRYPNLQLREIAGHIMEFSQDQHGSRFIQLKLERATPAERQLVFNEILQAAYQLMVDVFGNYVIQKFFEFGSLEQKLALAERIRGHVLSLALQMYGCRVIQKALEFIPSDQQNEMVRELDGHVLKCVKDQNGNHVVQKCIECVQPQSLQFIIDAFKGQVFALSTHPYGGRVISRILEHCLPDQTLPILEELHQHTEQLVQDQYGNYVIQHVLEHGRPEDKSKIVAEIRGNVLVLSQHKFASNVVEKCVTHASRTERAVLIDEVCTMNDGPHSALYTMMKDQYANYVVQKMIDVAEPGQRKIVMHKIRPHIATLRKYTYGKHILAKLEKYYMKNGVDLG

For “GGCUAGAACUAGUGGAUCCCCCGGCGCCCGGCGGCUCGAGCCCGGGUAAGUGUUAAUAGUCUGCAUGCCGCCGGGCGCCAUGCCUGCAGGUCGACUCUAGAAAACAUG”, the binding signal in [1] is 4.75 log2 enrichment (interaction score); in [2], 4.35 log2 enrichment (interaction score).

In the case of “GGCUAGAACUAGUGGAUCCCCCGGCGCCCGGCGGCUCGAGCCCGGGUAAGUGUAAAUAGUCUGCAUGCCGCCGGGCGCCAUGCCUGCAGGUCGACUCUAGAAAACAUG”, the binding signal in assay [3] is 3.45 log2 enrichment (interaction score); in [4] it was 5.36 log2 enrichment (interaction score); in assay [5], 5.23 log2 enrichment (interaction score); in assay [6], 3.8 log2 enrichment (interaction score); in assay [2], 3.71 log2 enrichment (interaction score).

Regarding “GGCUAGAACUAGUGGAUCCCCCGGCGCCCGGCGGCUCGAGCCCGGGUAAGUGAAAAUAGUCUGCAUGCCGCCGGGCGCCAUGCCUGCAGGUCGACUCUAGAAAACAUG”, the binding signal in assay [7] is 3.17 log2 enrichment (interaction score).

As to “GGCUAGAACUAGUGGAUCCCCCGGCGCCCGGCGGCUCGAGCCCGGGUAAGUGUAAGUAGUCUGCAUGCCGCCGGGCGCCAUGCCUGCAGGUCGACUCUAGAAAACAUG”, the binding signal in assay [8] is 2.68 log2 enrichment (interaction score).

Turning to “GGCUAGAACUAGUGGAUCCCCCGGCGCCCGGCGGCUCGAGCCCGGGUAAGUGUGAAUAGUCUGCAUGCCGCCGGGCGCCAUGCCUGCAGGUCGACUCUAGAAAACAUG”, the binding signal in assay [2] was 2.01 log2 enrichment (interaction score).

Consider “GGCUAGAACUAGUGGAUCCCCCGGCGCCCGGCGGCUCGAGCCCGGGUAAGCGUAAAUAGUCUGCAUGCCGCCGGGCGCCAUGCCUGCAGGUCGACUCUAGAAAACAUG”, for which the binding signal in [9] was 2.98 log2 enrichment (interaction score); in assay [6], 3.71 log2 enrichment (interaction score).

As for “GGCUAGAACUAGUGGAUCCCCCGGCGCCCGGCGGCUCGAGCCCGGGUAAGUGUAAUUAGUCUGCAUGCCGCCGGGCGCCAUGCCUGCAGGUCGACUCUAGAAAACAUG”, the binding signal in assay [8] was 1.67 log2 enrichment (interaction score); in assay [10], 3.61 log2 enrichment (interaction score).

As for “GGCUAGAACUAGUGGAUCCCCCGGCGCCCGGCGGCUCGAGCCCGGGUAAGUGUCAAUAGUCUGCAUGCCGCCGGGCGCCAUGCCUGCAGGUCGACUCUAGAAAACAUG”, the binding signal is 3.94 log2 enrichment (interaction score) in assay [1] and 1.13 log2 enrichment (interaction score) in assay [2].
